In PubChem BioAssay AID1117289 (Broad Institute, 2014):
Measured potencies and affinities stand elsewhere. Inconclusive results are not listed. Active and inactive are the calls of the source.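 The calls were made as follows: active = inhibitor whose fitted half-maximal dose is at most twice the top tested dose in every run; inconclusive = runs disagree, poor fit, or flat fit inhibiting 30 to 70%; inactive = every run inactive, flat, rising or too weak.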

Molecular target: Endoplasmic reticulum aminopeptidase 2 (Homo sapiens) (UniProt Q6P179)
Test: inhibition of ERAP2 Arg-AMC cleavage – biochemical, plate reader, dry powder, set 2, selectivity assay for selective ERAP1 modulator project, dose response (AID 1117289)

Endoplasmic reticulum aminopeptidase 2 (Homo sapiens), sequence (Q6P179 whole entry, looked up): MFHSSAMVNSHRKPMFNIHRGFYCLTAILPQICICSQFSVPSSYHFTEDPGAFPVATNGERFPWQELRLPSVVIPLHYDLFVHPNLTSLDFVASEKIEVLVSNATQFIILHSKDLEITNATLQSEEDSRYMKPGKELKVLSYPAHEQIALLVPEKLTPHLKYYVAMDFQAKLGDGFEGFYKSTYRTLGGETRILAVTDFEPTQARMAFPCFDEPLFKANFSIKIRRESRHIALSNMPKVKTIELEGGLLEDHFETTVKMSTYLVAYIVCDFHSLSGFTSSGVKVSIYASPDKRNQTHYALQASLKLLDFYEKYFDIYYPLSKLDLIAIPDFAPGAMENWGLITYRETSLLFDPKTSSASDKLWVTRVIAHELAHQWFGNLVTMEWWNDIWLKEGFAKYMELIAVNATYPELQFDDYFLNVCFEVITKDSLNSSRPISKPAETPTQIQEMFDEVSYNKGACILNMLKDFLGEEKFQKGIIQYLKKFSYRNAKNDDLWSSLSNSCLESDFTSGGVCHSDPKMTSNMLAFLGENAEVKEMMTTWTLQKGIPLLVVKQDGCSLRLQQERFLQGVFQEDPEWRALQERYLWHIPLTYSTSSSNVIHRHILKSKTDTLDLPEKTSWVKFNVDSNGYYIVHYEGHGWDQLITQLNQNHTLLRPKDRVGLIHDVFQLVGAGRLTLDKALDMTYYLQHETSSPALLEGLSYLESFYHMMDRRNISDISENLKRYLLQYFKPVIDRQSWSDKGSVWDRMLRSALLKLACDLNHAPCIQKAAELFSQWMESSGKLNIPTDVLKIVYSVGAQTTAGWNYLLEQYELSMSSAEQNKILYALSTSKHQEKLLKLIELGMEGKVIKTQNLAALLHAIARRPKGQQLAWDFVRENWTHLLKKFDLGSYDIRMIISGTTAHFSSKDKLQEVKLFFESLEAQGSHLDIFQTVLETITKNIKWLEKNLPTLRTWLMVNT

COc1ccc(C(=O)O)cc1S(=O)(=O)Nc1cc(C(F)(F)F)ccc1N1CCN(C(C)=O)CC1
outcome: inactive

COc1ccc(C2=NN(c3ccc(C(=O)O)cc3)C(c3ccc(OC)c(OC)c3)C2)cc1 (centres undefined)
activity change, negative = inhibition: 289% [at 6 µM] (inactive)

O=C(O)c1cccc(S(=O)(=O)Nc2cc(C(F)(F)F)ccc2N2CCCCC2)c1
outcome: inactive

Cc1ccc(S(=O)(=O)Nc2cc(C(F)(F)F)ccc2N2CCCCC2)cc1C(=O)O
outcome: inactive

O=C(O)c1ccc(Cl)c(S(=O)(=O)Nc2cc(C(F)(F)F)ccc2N2CCCCC2)c1
outcome: inactive

COc1ccc(C(=O)Nc2cccc(C(F)(F)F)c2)cc1S(=O)(=O)O
outcome: inactive

Cc1ccc(C(=O)O)cc1S(=O)(=O)Nc1cc(C(F)(F)F)ccc1N1CCCCC1
outcome: inactive

COc1ccc(C(=O)O)cc1S(=O)(=O)N(C)c1cc(C(F)(F)F)ccc1N1CCCCC1
outcome: inactive

COc1ccc(C(=O)O)cc1S(=O)(=O)Nc1cc(F)ccc1N1CCCCC1
outcome: inactive

COc1ccc(C(=O)O)cc1S(=O)(=O)N1CCN(c2ccc(C(F)(F)F)cc2N)CC1
outcome: inactive

COc1ccc(C(=O)O)cc1S(=O)(=O)Nc1cc(C(F)(F)F)ccc1N1CCOCC1
outcome: inactive

COc1ccc(C(=O)O)cc1S(=O)(=O)Nc1cccc(N2CCCCC2)c1C(F)(F)F
outcome: inactive

O=C(O)c1cc(F)cc(S(=O)(=O)Nc2cc(C(F)(F)F)ccc2N2CCCCC2)c1
outcome: inactive

COc1ccc(C(=O)O)cc1S(=O)(=O)Nc1ccccc1N1CCCCC1
outcome: inactive

COc1ccc(C(=O)O)cc1S(=O)(=O)Nc1cc(C)ccc1N1CCCCC1
outcome: inactive

COc1ccc(C(=O)O)cc1S(=O)(=O)Nc1cc(C(F)(F)F)ccc1N(C)C
outcome: inactive

COc1ccc(C(=O)O)cc1S(=O)(=O)Nc1cc(C(F)(F)F)ccc1N1CCN(C)CC1
outcome: inactive

COc1ccc(C(=O)O)cc1S(=O)(=O)Nc1ccc(N2CCCCC2)cc1C(F)(F)F
outcome: inactive

COc1ccc(C(=O)O)cc1S(=O)(=O)Nc1cc(C(F)(F)F)ccc1N1CCCCC1
outcome: inactive
